The record followed here is PubChem BioAssay (NCATS).

Test [1] is described as follows: qHTS for Inhibitors of the Functional Ribonucleoprotein Complex (vRNP) of Lassa (LASV) Arenavirus: LASV Primary Screen - GLuc reporter signal (AID 1347082; calls by dose curve; tested in HEK293 reporter line; also: nearly all actives have a fitted effect of over 60% in size; as to activity change, negative = inhibition: series mostly up to about 57 µM).
Test [2] is described as follows: qHTS for Inhibitors of the Functional Ribonucleoprotein Complex (vRNP) of Lassa (LASV) Arenavirus: Viability assay - alamar blue signal for LASV Primary Screen (AID 1347083; calls by dose curve; tested in HEK293 reporter line; also: nearly all actives have a fitted effect of over 80% in size; as to activity change, negative = reduced viability: series mostly up to about 57 µM). (In general: In qHTS, concentration-response curves come from the screen itself.)
A short description of test [3]: qHTS for Inhibitors of the Functional Ribonucleoprotein Complex (vRNP) of Lymphocytic Choriomeningitis Arenaviruses (LCMV): Viability assay - alamar blue signal for LCMV Primary Screen (AID 1347085; calls by dose curve; tested in HEK293 reporter line; also: nearly all actives have a fitted effect of over 80% in size; as to activity change, negative = lower viability: series mostly up to about 57 µM).
Test [4] concerns the target Nucleoprotein (Lymphocytic choriomeningitis virus (strain Armstrong)) (UniProt P09992). Description: qHTS for Inhibitors of the Functional Ribonucleoprotein Complex (vRNP) of Lymphocytic Choriomeningitis Arenaviruses (LCMV): LCMV Primary Screen - GLuc reporter signal (AID 1347086). Also: nearly all actives have a fitted effect of over 70% in size. As to activity change, negative = inhibition: series mostly up to about 57 µM.

SMILES strings stand for the structures. Results filed as inconclusive are left out. A number with no mark means an inactive call. Activity calls are given as the source filed them. Unless noted, calls follow the shape of the full dose curve.
% is scaled to controls: 0 for no effect and ±100 for the full control effect; potency is read from the fitted curve at half-maximal effect.

Nucleoprotein (Lymphocytic choriomeningitis virus (strain Armstrong)), sequence (P09992 whole entry, looked up): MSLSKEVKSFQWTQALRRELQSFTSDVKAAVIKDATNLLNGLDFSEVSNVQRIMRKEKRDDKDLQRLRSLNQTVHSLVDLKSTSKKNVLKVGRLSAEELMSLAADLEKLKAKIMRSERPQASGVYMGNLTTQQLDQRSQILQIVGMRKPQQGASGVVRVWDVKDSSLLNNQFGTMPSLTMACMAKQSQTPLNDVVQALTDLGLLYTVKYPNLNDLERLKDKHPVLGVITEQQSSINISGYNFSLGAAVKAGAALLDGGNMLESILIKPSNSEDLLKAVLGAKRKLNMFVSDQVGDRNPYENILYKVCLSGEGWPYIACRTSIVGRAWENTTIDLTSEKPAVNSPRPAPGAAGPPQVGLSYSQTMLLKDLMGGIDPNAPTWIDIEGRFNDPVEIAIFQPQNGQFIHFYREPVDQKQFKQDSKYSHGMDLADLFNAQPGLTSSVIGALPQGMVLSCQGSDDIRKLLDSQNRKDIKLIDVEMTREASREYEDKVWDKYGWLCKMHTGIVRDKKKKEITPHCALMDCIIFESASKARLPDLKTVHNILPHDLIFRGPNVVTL

With `CC1(C)CCC[C@@](C)([C@H]2CC[C@]3(C)[C@@H]2[C@H](O)CC2[C@@]4(C)CC[C@H](O)C(C)(C)[C@@H]4[C@@H](O)C[C@]23C)O1` (stereo not given in full), the Potency entry in test [1], in test [2], in test [3] and in test [4] was “inactive” throughout.
`NC1(Cc2ccc(Cl)cc2)CCN(c2ncnc3[nH]ccc23)CC1`: the Potency in test [1] is 9.68 µM (active); in test [2], 2.73 µM (active); in test [3], 7.69 µM (active); in test [4] it was 9.68 µM (active).
As to `c1ccc(CN(Cc2ccccc2)Cc2ccccc2)cc1`, the Potency result in test [1], in test [2], in test [3] and in test [4] was “inactive” each time.
As to `N#CC(=C1Nc2ccccc2S1)c1ccnc(OCc2ccc(CN3CCOCC3)cc2)n1`, the Potency in test [1] was 7.69 µM (active); in test [2], 4.32 µM (active); in test [3], 1.93 µM (active); in test [4], 1.72 µM (active).
As to `COc1ccc(CCC(=O)O)cc1`, the Potency entry in test [1], in test [2], in test [3] and in test [4] was “inactive” throughout.
For the compound `Cc1cc(OCCCc2c(C(=O)O)n(Cc3cccnc3)c3c(-c4c(COc5ccc(N6CCN([S+](C)(=O)[O-])CC6)cc5)nn(C)c4C)cccc23)cc(C)c1Cl`, the Potency entry in test [1], in test [2], in test [3] and in test [4] was “inactive” each time.
For the compound `CC1=C2C(=O)C3C(CC=C4CC(O)CCC43C)C2CCC12OC1CC(C)CNC1C2C` (stereo not given), the Potency entry in test [1], in test [2], in test [3] and in test [4] was “inactive” in each case.
In the case of `COc1ccc2c(c1)CC1c3c(cc4c(c3-2)OCO4)CC[N+]1(C)[O-]` (stereo not given), the Potency entry in test [1], in test [2], in test [3] and in test [4] was “inactive” in each case.
Turning to `CCCCCCC(=O)OCC`, the Potency entry in test [1], in test [2], in test [3] and in test [4] was “inactive” in each case.
In the case of `CCCCCc1cccc(=O)o1`, the Potency entry in test [1], in test [2], in test [3] and in test [4] was “inactive” each time.
Turning to `O=C1Nc2ccccc2C(=O)N2CCC[C@@H]12`, the Potency result in test [1], in test [2], in test [3] and in test [4] was “inactive” throughout.
Regarding `COc1ccc(CC(C)N)cc1` (stereo not given), the Potency result in test [1], in test [2], in test [3] and in test [4] was “inactive” throughout.
As for `C/C(=C\C(=O)O)CC(=O)O`, the Potency entry in test [1], in test [2], in test [3] and in test [4] was “inactive” throughout.
`NC(=O)c1ncn([C@@H]2O[C@H](CO)[C@@H](O)[C@@H]2O)c1O`: the Potency result in test [1], in test [2], in test [3] and in test [4] was “inactive” in each case.
With `COc1ccc(/C=C/C(=O)O)cc1`, the Potency result in test [1], in test [2], in test [3] and in test [4] was “inactive” throughout.
With `C=CC1CN2CCC1CC2C(O)c1ccnc2ccc(OC)cc12` (stereo not given), the Potency result in test [1], in test [2], in test [3] and in test [4] was “inactive” each time.
For the compound `O=C1C=C(c2ccccc2)CO1`, the Potency entry in test [1], in test [2], in test [3] and in test [4] was “inactive” each time.
For the compound `CCCCCCC(CO)CCCC` (stereo not given), the Potency entry in test [1], in test [2], in test [3] and in test [4] was “inactive” each time.
With `COC1C(O)C(O)C(O)C(O)C1O` (stereo not given), the Potency entry in test [1], in test [2], in test [3] and in test [4] was “inactive” in each case.
With `COc1ccc([C@H]2Cc3cccc(O)c3C(=O)O2)cc1O`, the Potency result in test [1], in test [2], in test [3] and in test [4] was “inactive” throughout.
For `CCN1C[C@@]2(COC)CCC(OC)[C@]34C5C[C@]6(O)[C@@H](OC)C[C@](OC(C)=O)(C([C@H](OC)C23)[C@H]14)C5[C@H]6OC(=O)c1ccc(OC)cc1` (stereo not given in full), the Potency entry in test [1], in test [2], in test [3] and in test [4] was “inactive” throughout.
With `COc1ccc2c(Oc3ccc(NC(=O)c4c(C)n(CC(C)(C)O)n(-c5ccccc5)c4=O)nc3)ccnc2c1`, the Potency result in test [1], in test [2], in test [3] and in test [4] was “inactive” in each case.
In the case of `COc1cc2c(cc1O)[C@@H]1Cc3cc(O)c(OC)cc3[C@H](C2)N1C`, the Potency result in test [1], in test [2], in test [3] and in test [4] was “inactive” in each case.
On to `C[C@@H](O)CCC[C@H](O)/C=C/[C@@H]1[C@@H](C/C=C\CCCC(=O)O)[C@@H](O)C[C@H]1O`, for which the activity change, negative = inhibition in test [1] was -12.1% [at 0.757 µM]; in test [4], -26.1% [at 0.757 µM]. Besides, in test [2], the activity change, negative = reduced viability is -24.9% [at 0.757 µM]. Besides, in test [3], the activity change, negative = lower viability is -64.4% [at 0.757 µM].
For the compound `COc1ccc(CC2c3cc(OC)c(OC)cc3CCN2C)cc1O` (stereo not given), the Potency result in test [1], in test [2], in test [3] and in test [4] was “inactive” each time.
Consider `CC1=CC(=O)/C(=C(/C)O)C(=O)O1`, for which the Potency entry in test [1], in test [2], in test [3] and in test [4] was “inactive” in each case.
As to `CCN1C[C@]2(CO)CC[C@H](OC)[C@@]34C5C[C@H]6[C@H](OC)C5[C@](O)(C[C@H]6OC)[C@@](O)(C(OC)C23)[C@@H]14` (stereo not given in full), the Potency result in test [1], in test [2], in test [3] and in test [4] was “inactive” each time.
On to `O=c1cc(-c2ccc(O)cc2)oc2cc(OC3OC(CO)C(O)C(O)C3O)c(C3OC(CO)C(O)C(O)C3O)c(O)c12` (stereo not given), for which the Potency result in test [1], in test [2], in test [3] and in test [4] was “inactive” in each case.
As for `COc1ccc(C(=O)/C=C/c2ccc(O)cc2)c(O)c1C/C=C(\C)CCC=C(C)C`, the Potency result in test [1], in test [2], in test [3] and in test [4] was “inactive” in each case.
As to `C#CCCC[C@@H]1OC(=O)CNC(=O)C([C@@H](C)CC)NC(=O)[C@@H]2CCCN2C(=O)C([C@@H](C)CC)OC(=O)[C@H](Cc2ccccc2)N(C)C(=O)[C@H](C(C)C)NC(=O)C1(C)C` (stereo not given in full), the Potency entry in test [1], in test [2], in test [3] and in test [4] was “inactive” throughout.
